According to ChEMBL document CHEMBL4513216, “Probing the Open Global Health Chemical Diversity Library for Multistage-Active Starting Points for Next-Generation Antimalarials” (ACS Infect Dis, 2020):
About 2,700 (4%) of roughly 68,000 compounds showed an effect of 50% or more. For the sample, strong results were picked, then their nearest neighbours and some compounds at random.

The compounds below were run on Plasmodium berghei (assay: Screen against P. berghei liver stage (PbLuc), transformed with Luciferase, at 2uM). Conditions: tested at 2 uM.
Assay type: functional, HepG2

Row | SMILES | INHIBITION [%]
1 | CCCN(CC(=O)NC)C(=O)c1ccc(-c2nc(C)cs2)cc1 | 46.98
2 | CN(C)CCC1CCCCN1Cc1cnc(-c2ccccn2)nc1 (centres undefined) | 53.12
3 | Cn1ccnc1CN(CCO)C(=O)c1cc2ccccc2o1 | 22.27
4 | CNC(=O)C(C)CNC(=O)c1coc(COc2cccc(F)c2F)n1 (centres undefined) | 16.32
5 | CCCn1c(C)c(CC(=O)NCCOC)c2c1CC(C)(C)CC2=O | 18.91
6 | N#Cc1cccc(NC(=O)N(CC(F)F)C2CC2)c1 | -73.45
7 | Cc1ccc([C@]2(O)CC[C@H]3CN(Cc4ccncc4)C[C@H]32)nc1 | 51.35
8 | Cc1cc(F)ccc1NC(=O)Cn1cc(C(=O)O)ccc1=O | 55.39
9 | CN(C)CCNc1cc(-c2ncccc2Cl)c2cc[nH]c2n1 | 10.22
10 | CC(Cc1ccco1)NC(=O)Nc1ccc(N2CCCC2)nc1 (centres undefined) | 5.91
11 | CC(C)c1nc(C2CCCN2Cc2ccon2)no1 (centres undefined) | 56.02
12 | CSCCc1ccc(NC(=O)NC(C)Cn2cncn2)cc1 (centres undefined) | 60.34
13 | Cn1cccc1C(=O)N1CCC2(CCN2c2ncccn2)C1 (centres undefined) | 27.42
14 | Cc1nc(O)c2nnn(C[C@H]3CCCN3C(=O)c3ccccc3F)c2n1 | 33.64
15 | O=C(Nc1cnc2n1CCCC2)c1cccc(-n2cnnc2)c1 | 50.91
16 | COc1cc(C2CC(=O)Nc3c2nc2n3CCCC2)ccc1O (centres undefined) | 0.1
17 | O=C(c1cn2ccsc2n1)N1CCN(CC2CC2)[C@@H]2CS(=O)(=O)C[C@@H]21 | -18.12
18 | NC(=O)CCNC(=O)C1(N2CCCCC2)Cc2ccccc2C1 | 14.19
19 | CC(C)COCC1CN(Cc2ccoc2)Cc2ncn(C)c21 (centres undefined) | -13.32
20 | CN(CCNC(=O)N1CCN(Cc2ccon2)CC1)c1ccccc1 | -5.97
21 | CN(C)c1ccc(CCNC(=O)NCc2ccc(N(C)C)nc2)cc1 | -18.67
22 | Cc1cnccc1CN1Cc2ccccc2OC2(CCC(CO)CC2)C1 (centres undefined) | 19.76
23 | CN1CCN(S(C)(=O)=O)Cc2cccnc21 | 58.97

Row | SMILES | INHIBITION [%]
24 | Clc1ccccc1CCN1CCN(c2ccc3nncn3n2)CC1 | 50.77
25 | NC(=O)CC1CCN(C(=O)NCCc2ccc(Cl)s2)CC1 | 15.47
26 | CCc1cccc(NS(=O)(=O)c2cc(C)c(C(=O)O)s2)c1 | 58.69
27 | CC(C)c1nc(C2CCCN2Cc2ccccc2C#N)no1 (centres undefined) | -17.71
28 | CC(C)(NCC(=O)NCCC#N)c1ccc2c(c1)OCCO2 | -9.66
29 | CCOc1cc(CNC(=O)CNC(=O)CC2CCCCC2)ccn1 | 9.29
30 | COCC1CN(C(=O)c2ccoc2)Cc2cnn(CC3CCOCC3)c21 (centres undefined) | -14.61
31 | COCCOC1CCN(C(C(=O)O)c2c(Cl)cccc2OC)CC1 (centres undefined) | -17.86
32 | CC(NCc1cnc(N2CCOCC2)nc1)c1ccc(Cl)s1 (centres undefined) | -62.93
33 | O=C1CC(NS(=O)(=O)N2CCOCC2)CN1Cc1ccc(F)cc1 (centres undefined) | 57.75
34 | Cn1cc(CNC(=O)c2cc3c(s2)CCCCC3)cn1 | 36.66
35 | CC(C)Nc1ncc(-c2csc(NC(=O)C[C@H]3COCCN3)n2)cn1 | 22.1
36 | Cc1nn(C)cc1C(=O)N1CCCn2nc(CN3CC[C@H](F)C3)cc2C1 | -11.76
37 | O=C(NCc1nnc2n1CCC2)c1cn(-c2ccccc2Br)nn1 | -17.44
38 | Cc1ccc(-n2ccnc2)c(C(=O)NCCCN(C)C)c1 | 20.21
39 | Cc1nc(C2CCCN(C(=O)c3ccc(OCC4CC4)nc3)C2)no1 (centres undefined) | 28.65
40 | CC(C)(C)N1CCN(C(=O)Nc2cc(C(F)(F)F)c[nH]c2=O)CC1 | -32.3
41 | CCNC(=O)[C@@H]1C[C@@H](NC(=O)c2ccc(C#N)cc2)CN1CCCSC | 22.89
42 | O=C(C1CC1)N1CCC2(CC1)OCCO2 | 56.99
43 | CCN1CCc2cc(-c3cncn3CC(=O)NC(C)(C)C)ccc21 | 25.72
44 | COc1c(C2CCCN2Cc2nc(C3CC3)no2)c(C)nn1C (centres undefined) | -13.46
45 | O=C(c1ccoc1)N1CC[C@H]2OCC[C@@]2(COc2ncccc2F)C1 | 30.79
46 | CCc1ncc(C(=O)NCC2CCN(Cc3ccncc3)CC2)cn1 | -6.29

Row | SMILES | INHIBITION [%]
47 | CC(C)Cc1nc(CS(=O)(=O)c2ccccc2)no1 | -5.66
48 | CC(c1cccc(O)c1)N(C)S(=O)(=O)c1cccnc1 (centres undefined) | -18.09
49 | CCc1cnc(NCC(c2ccncc2)N2CCOCC2)nc1 (centres undefined) | 0.12
50 | CCN1CC(C(=O)NCc2ccnc(-n3cccn3)c2)CC1=O (centres undefined) | 2.46
51 | O=C1CCC2(CCC(NCc3ccoc3)CC2)N1 (centres undefined) | -29.46
52 | COc1ccccc1CN(Cc1cccnc1)Cc1nccs1 | 32.97
53 | Cc1ccc(C(=O)N(Cc2ccc(F)cc2F)C2CC2)c(=O)[nH]1 | 20.76
54 | CC(C)CCN1CCNC(=O)C1CC(=O)NCCc1cc(O)ncn1 (centres undefined) | 17.99
55 | COc1ncc(-c2nccn2CCN(C)C)cn1 | -37.29
56 | Cc1nn(C)c2ncnc(N3CCCC(OCc4cccnc4)C3)c12 (centres undefined) | 70.81
57 | COc1ccc(C)cc1-n1cnnc1C1CC(=O)N(C)C1 (centres undefined) | 43.57
58 | CCc1nc(C2CCCN(C(=O)c3ccc(O)nc3)C2)no1 (centres undefined) | 9.82
59 | O=C(c1cccnc1)N1CCC2(CCN(C(=O)c3ccco3)CC2)C1 | 14.52
60 | COC1CCN(CCNC(=O)NCC(C)c2cccc(C)c2)CC1 (centres undefined) | 38.83
61 | Nc1ncc(C(=O)N2CCC3(CCCO3)CC2)c(-c2ccccc2)n1 | 14.83
62 | Cc1cc(C)n(CC2CCCN2CC(=O)Nc2nncs2)n1 (centres undefined) | 37.08
63 | COCC(=O)N1CCn2c(COc3cccnc3)cnc2C1C (centres undefined) | -28.81
64 | COCCNC(=O)N1CCN(C(C)C(=O)NC(C)C)CC1 (centres undefined) | 21.22
65 | CC(C)c1cnc(CN(C)C2CCN(CCCc3cnn(C)c3)C2)o1 (centres undefined) | 59.23
66 | CCn1cc(-c2cc(C(F)F)n3nc(CCC(=O)O)nc3n2)cn1 | 61.61
67 | CN(C)c1cc(CNC(=O)c2ccccc2Cl)ccn1 | 17.19
68 | CN(CCc1ccccc1)Cc1cc(C(=O)N2CCN(C)C(=O)C2)no1 | -64.43
69 | CN(C)[C@@H]1CN(C(=O)Cc2ccsc2)[C@@H]2CCCO[C@H]12 | 16.63
